Screening results: PubChem BioAssay, National Center for Advancing Translational Sciences (NCATS)
AMA1-RON2 inh: disrupts binding of P. falciparum AMA1 to RON2; AlphaScreen AMA1-biotinylated RON2 peptide binding; Potency, µM (doses to about 58.2 µM), most hits filed as inhibitors; 360,000 compounds, 0.2% hits; AID 720542; also: nearly all actives have a fitted effect of over 45% in size
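AMA1 (3D7) with his tag at 25 nM final met compounds first, then biotinylated RON2 peptide at 25 nM; detection used donor plus acceptor beads, 10 µg/mL apiece, read by AlphaScreen after 30 min at room temperature.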
Pf growth 96h: inhibits malaria parasite growth, 96 h. P. falciparum luciferase reporter growth, 96 h. Potency, µM (top dose mostly 28.7 µM), actives largely listed as inhibitors. 320,000 compounds, 6.9% hits
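Delayed-death screen, second-generation endpoint: infected erythrocytes, 2% hematocrit, 0.05% parasitemia final; 96 hours at 37 C, 5% CO2; luciferase detection reagent; luminescence decrease equals reduced growth.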
VACV mCherry inh: inhibitors of vaccinia virus infection (mCherry reporter signal); Vaccinia virus mCherry reporter infection, fluorescence; Potency, µM (titrated, usually from 36.5 µM), most hits filed as inhibitors; 310,000 compounds, 0.63% hits; AID 720579; calls by dose curve; tested in A549 cells; also: nearly all actives have a fitted effect of over 35% in size
VACV Venus inh: vaccinia inhibition (Venus reporter); Vaccinia virus Venus reporter expression, fluorescence; Potency, µM (doses to about 36.5 µM), usual class: inhibitors; 330,000 compounds, 0.46% hits; AID 720580; calls by dose curve; tested in A549 cells; also: nearly all actives have a fitted effect of over 30% in size
Pf growth 48h: P. falciparum growth inhibition at 48 hours (one generation); P. falciparum luciferase growth in erythrocytes, 48 h; Potency, µM (doses to about 28.7 µM), hits mostly inhibitors; 310,000 compounds, 5.9% hits; AID 504832
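Luminescence readout; reporter = integrated firefly luciferase in P. falciparum. RBC culture at 2% hematocrit, 0.1% parasitemia final, 37 C/5% CO2; decreased signal taken as growth inhibition.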
Hits are given with their value; [ ] = another dose, or the depositor's remark. In the library only some 8.7% were active in any assay of this set; here they are far more common. Unless noted, calls follow the shape of the dose curve; as a rule, active = well fitted curve in the direction sought with a large enough effect; inconclusive = small, poorly fitted or top-dose-only effect, or another doubt; inactive = no such curve, though single readings can be large; an effect the other way counts as inactive or inconclusive.

For COc1ccc(OC)c(N(CC(=O)N2CCC(C)CC2)S(=O)(=O)c2ccc(OC)c(OC)c2)c1 the results were AMA1-RON2 inh inactive, Pf growth 96h 2.62µM and Pf growth 48h inconclusive.
For CCOC(=O)c1cnc2ccc(OCC)cc2c1NCc1cccnc1 the results were AMA1-RON2 inh inactive, Pf growth 96h 6.6µM, VACV mCherry inh inactive, VACV Venus inh inactive and Pf growth 48h inconclusive.
`CCOc1ccc(NC(=O)c2cc(S(=O)(=O)NC3CCCC3)ccc2F)cc1` gave VACV mCherry inh inactive and VACV Venus inh inactive.
Screening Cc1ccc(S(=O)(=O)NNC(=O)c2ccc(C(=O)N(c3ccccc3)c3ccccc3)cc2)cc1 returned VACV mCherry inh inactive and VACV Venus inh inactive.
For Cc1ccc(Cl)c(OCC(=O)Nc2ccccc2N2CCCCC2)c1 the results were AMA1-RON2 inh inactive, Pf growth 96h inconclusive, VACV mCherry inh inactive, VACV Venus inh inactive and Pf growth 48h 15µM.
COc1cc2[nH]c3c(N4CCN(c5ccccn5)CC4)ncnc3c2cc1OC was read as AMA1-RON2 inh inactive, Pf growth 96h 14.7µM, VACV mCherry inh inconclusive, VACV Venus inh inconclusive and Pf growth 48h 9.28µM.
For CCOC(=O)CSc1nc2c([nH]c3ccccc32)c(=O)n1-c1ccc(OCC)cc1 the results were VACV mCherry inh inactive and VACV Venus inh inactive.
Screening Cn1cc(S(=O)(=O)N2CCCCC2)cc1C(=O)N1CCN(c2ccccc2F)CC1 returned VACV mCherry inh inactive and VACV Venus inh inactive.
For O=C(NCc1cccnc1)C1CCCN(Cc2cnn(-c3ccccc3)c2-n2cccc2)C1 (stereo not drawn) the results were AMA1-RON2 inh inactive and Pf growth 96h 12µM.
`Cc1ccc2oc(-c3cc(NC(=O)CC(C)C)ccc3Cl)nc2c1` gave VACV mCherry inh inactive and VACV Venus inh inactive.
For Cc1cc(C)cc(NC(=S)Nc2cccc3ccccc23)c1 the results were AMA1-RON2 inh inactive, Pf growth 96h inactive and Pf growth 48h inactive.
For Oc1cc(-c2nc3ccccc3s2)cc2c1OCCN(Cc1cn[nH]c1-c1ccc(Cl)cc1)C2 the results were VACV mCherry inh inactive and VACV Venus inh inactive.
For CCn1cc(S(=O)(=O)c2ccc(OC)cc2)c(=O)c2cc(F)c(N3CCN(C)CC3)cc21 the results were AMA1-RON2 inh inactive, Pf growth 96h 8.3µM, VACV mCherry inh inactive[7.34 µM], VACV Venus inh inactive[7.34 µM] and Pf growth 48h inactive.
`COc1ccc(S(=O)(=O)N2N=C(c3cccc(NS(C)(=O)=O)c3)CC2c2ccco2)cc1` (stereo not drawn) gave AMA1-RON2 inh inactive, Pf growth 96h 13.1µM and Pf growth 48h inactive.
`COCCn1nnnc1C(c1ccc(OC)cc1OC)N1CCN(c2ccccc2)CC1` (stereo not drawn) gave AMA1-RON2 inh inactive, Pf growth 96h inconclusive, VACV Venus inh inconclusive and Pf growth 48h inactive.
`CCc1ccc(NC(=O)Cn2nnc(C(=O)Nc3ccc(F)cc3)c2N)cc1` gave VACV mCherry inh inactive and VACV Venus inh inactive.
Cc1ccc(Nc2nc(C(=O)N3CCC(C(=O)NCCN4CCOCC4)CC3)cs2)cc1 was read as AMA1-RON2 inh inactive, Pf growth 96h 4.7µM and Pf growth 48h inconclusive.
Screening COc1ccc2nc(N(Cc3cccnc3)C(=O)c3ccc(Cl)cc3)sc2c1 returned VACV mCherry inh inactive and VACV Venus inh inactive.
COc1ccc(-c2noc(CSc3nnc(Cc4ccccc4)n3-c3ccc(Cl)cc3)n2)cc1 was read as AMA1-RON2 inh inactive and Pf growth 96h inconclusive.
For O=c1c2ccc(Cl)cc2nc(-c2cccc(C(F)(F)F)c2)n1O the results were AMA1-RON2 inh inactive, Pf growth 96h 10µM, VACV mCherry inh inconclusive, VACV Venus inh inconclusive and Pf growth 48h inconclusive.
COc1ccc(-c2cnnn2-c2ccc(NC(=O)c3ccc(S(=O)(=O)N4CCCCC4)cc3)cc2)cc1OC was read as AMA1-RON2 inh inactive, Pf growth 96h 1.47µM, VACV mCherry inh inactive, VACV Venus inh inconclusive and Pf growth 48h 4.15µM.
`CC1CCC2(CC1)NC(=O)N(NC(=O)CCl)C2=O` (stereo not drawn) gave AMA1-RON2 inh inactive, Pf growth 96h inconclusive, VACV mCherry inh 15.8µM, VACV Venus inh inconclusive and Pf growth 48h inactive.
CC(C)c1ccc(NCCC(=O)c2ccc(Br)cc2)cc1 was read as AMA1-RON2 inh inactive, Pf growth 96h 9.3µM, VACV mCherry inh inactive, VACV Venus inh inactive and Pf growth 48h inactive.
CC(=O)Nc1ccc(S(=O)(=O)NC(=O)C23CC4CC(CC(C4)C2)C3)cc1 was read as AMA1-RON2 inh inactive, Pf growth 96h 0.928µM, VACV mCherry inh inactive and VACV Venus inh inactive.
For COc1cc(OC)cc(C(=O)N2CCN(C(=O)COc3ccccc3)CC2)c1 the results were VACV mCherry inh inactive and VACV Venus inh inactive.
For Cc1ccc(SCC(=O)Nc2cccc(S(=O)(=O)N3CCOCC3)c2)cc1C the results were AMA1-RON2 inh inactive, Pf growth 96h inconclusive and Pf growth 48h 16.5µM.
`COc1ccc(C(=O)Nc2ccc(S(=O)(=O)N3CCCCC3)cc2)cc1OC` gave AMA1-RON2 inh inactive, Pf growth 96h inactive, VACV mCherry inh inactive, VACV Venus inh inactive and Pf growth 48h inactive.
For COc1ccc(-c2cc(=Nc3ccccc3)c3cc(C)ccc3o2)cc1 the results were AMA1-RON2 inh inactive, Pf growth 96h inactive and Pf growth 48h inactive.
Cc1ccc(C)c(CNC(=O)c2cnc3sc(N4CCCC4)nn3c2=O)c1 was read as VACV mCherry inh inactive and VACV Venus inh inactive.
`O=C(/C=C/c1cccs1)N1CCC2(CC1)Oc1ccc(Cl)cc1C(=O)C21CC(c2cccnc2)=NO1` (stereo not drawn) gave AMA1-RON2 inh inactive, Pf growth 96h 12µM, VACV mCherry inh inactive, VACV Venus inh inactive and Pf growth 48h 13µM.
For Clc1ccccc1Cc1cn2cc(-c3ccccc3)nc2s1 the results were VACV mCherry inh inactive and VACV Venus inh inactive.
`Cc1ccc(NS(=O)(=O)c2c(C(=O)N3CCOCC3)c(C)n(C)c2C)cc1C` gave AMA1-RON2 inh inactive, Pf growth 96h inactive, VACV mCherry inh inactive, VACV Venus inh inactive and Pf growth 48h inactive.
For Cc1cc(NC(=O)CSc2nc3cc(Cl)ccc3o2)no1 the results were AMA1-RON2 inh inactive, Pf growth 96h inactive, VACV mCherry inh inactive, VACV Venus inh inactive and Pf growth 48h 8.3µM.
Cc1ccc(C2(CC(=O)Nc3nccs3)CCOC(C(C)C)C2)cc1 (stereo not drawn) was read as AMA1-RON2 inh inactive, Pf growth 96h inactive, VACV mCherry inh inactive, VACV Venus inh inactive and Pf growth 48h inconclusive.
Screening O=c1[nH]/c(=C/c2ccc3c(c2)OCO3)c(=O)[nH]/c1=C/c1ccc2c(c1)OCO2 returned VACV mCherry inh inactive and VACV Venus inh inactive.
Screening COc1cc2c(NC3CCN(C)CC3)nc(N3CCCN(C)CC3)nc2cc1OCC1CCCCN1 (stereo not drawn) returned VACV mCherry inh 5µM and VACV Venus inh 16µM.
`Cc1ccccc1-n1ncc2c1CC(C)(C)CC2NC(=O)C1=CC(=O)CC(C)(C)O1` (stereo not drawn) gave AMA1-RON2 inh inactive, Pf growth 96h 9.3µM, VACV mCherry inh inactive, VACV Venus inh inactive and Pf growth 48h inconclusive.
